Among the data in the GenesisPotency data set are outcome values, retold here.

Screen size: about 1,300 compounds; about 35 (3%) were called active. About 48% were inconclusive and are not listed. Calls follow the shape of the dose curve; as a rule, active = well fitted inhibition curve with a large enough effect; inconclusive = small, poorly fitted or top-dose-only effect, or effect the other way; inactive = flat fitted curve, though single readings scatter. Only a selection was taken, and actives are over-represented in it overall.

In this assay the target is T1, ATP-dependent 6-phosphofructokinase, Trypanosoma brucei brucei (UniProt O15648).
T1 sequence (whole entry): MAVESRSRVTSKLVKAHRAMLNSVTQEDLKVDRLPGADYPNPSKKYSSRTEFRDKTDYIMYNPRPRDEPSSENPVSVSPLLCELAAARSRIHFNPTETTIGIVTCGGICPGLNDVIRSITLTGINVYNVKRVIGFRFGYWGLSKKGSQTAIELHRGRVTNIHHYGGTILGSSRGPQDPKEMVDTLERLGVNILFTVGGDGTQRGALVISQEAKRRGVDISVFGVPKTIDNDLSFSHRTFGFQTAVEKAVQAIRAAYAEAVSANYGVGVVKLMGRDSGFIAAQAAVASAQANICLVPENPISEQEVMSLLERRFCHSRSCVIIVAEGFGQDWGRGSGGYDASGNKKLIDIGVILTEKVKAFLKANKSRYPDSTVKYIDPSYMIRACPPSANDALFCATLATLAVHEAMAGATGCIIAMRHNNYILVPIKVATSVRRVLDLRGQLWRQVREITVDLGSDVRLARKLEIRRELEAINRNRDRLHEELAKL
Description: qHTS Validation Assay to Find Inhibitors of T. brucei phosphofructokinase (AID 485368).
Take `N.N.[Cl][Pt][Cl]`: the molecule was classed as active.
